A selection: hits, their analogues and other compounds. The true share with any hit is near 3.6%.
NPSR antagonist = qHTS Assay for Antagonists of the Neuropeptide S Receptor: cAMP Signal Transduction; Q6W5P4; CHO-NPSR cells, cAMP TR-FRET, antagonist mode; Potency, µM (titrated, usually from 38.3 µM), inactives show at the top dose activity change, negative = inhibition, most hits filed as inhibitors; actives 1% (n = 220,000); AID 1461, 2008; note: % is set by controls: 0 for no effect and ±100 for the full control effect; nearly all actives have a fitted effect of over 50% in size
JMJD2E inh = qHTS Assay for Inhibitors of Human Jumonji Domain Containing 2E (JMJD2E) | Potency, µM (series often up to 57.1 µM), without a hit: top-dose activity change, negative = inhibition, most hits filed as inhibitors | actives 1.6% (n = 230,000) | JMJD2E catalytic domain, FDH-coupled NADH fluorescence (FDH is formaldehyde dehydrogenase);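 note: 0% = wells with enzyme and -100% = buffer wells without enzyme; nearly all actives have a fitted effect of over 50% in size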
Epigenetic derep = Quantitative High-Throughput Screen for Regulators of Epigenetic Control; murine LDR cells, GFP reporter derepression, 30 h; Potency, µM (top dose mostly 53.9 µM), for inactives: at the top dose GFP activation, most hits filed as activators; actives 0.2% (n = 280,000); AID 1865, 2009; note: % of control where 0% means no effect; nearly all actives have a fitted effect of over 60% in size
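Derepression of a silenced CMV-GFP reporter in murine LDR cells is scored by enumerating GFP-positive cells with a laser-scanning microplate cytometer after 30 hours of treatment at 37 C.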
Sfp inh = qHTS Assay for Inhibitors of Bacillus subtilis Sfp phosphopantetheinyl transferase (PPTase). 4'-phosphopantetheinyl transferase ffp (Bacillus subtilis), Q9F4F7. Biochemical Sfp PPTase activity, qHTS. Potency, µM, without a hit: largest response in the series, negative = inhibition, hits mostly inhibitors. actives 3.5% (n = 310,000). AID 1490, 2009;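 note: the enzyme is Sfp with the accession as filed and its product quenches rhodamine fluorescence; 0% = enzyme reaction without inhibitor and -100% = no enzyme wells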
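Step 1, compound plus 15 nM Sfp-PPTase, 15 min, room temperature. Step 2, add rhodamine-CoA (5 uM) and BHQ-2-YbbR (12.5 uM). Step 3, read 525/598 nm fluorescence at 0 and 30 min.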
KAT2A inh = qHTS Assay for Inhibitors of GCN5L2. Histone acetyltransferase KAT2A (Homo sapiens), Q92830. GCN5L2 HAT assay, ThioGlo1 CoA-SH fluorescence. Potency, µM (series often up to 58.9 µM), for inactives: at the top dose activity change, negative = inhibition, actives largely listed as inhibitors. actives 0.21% (n = 390,000). AID 504327, 2011; note: % is set by controls: 0 for no effect and ±100 for the full control effect
Target sequence (Q92830 whole entry, looked up): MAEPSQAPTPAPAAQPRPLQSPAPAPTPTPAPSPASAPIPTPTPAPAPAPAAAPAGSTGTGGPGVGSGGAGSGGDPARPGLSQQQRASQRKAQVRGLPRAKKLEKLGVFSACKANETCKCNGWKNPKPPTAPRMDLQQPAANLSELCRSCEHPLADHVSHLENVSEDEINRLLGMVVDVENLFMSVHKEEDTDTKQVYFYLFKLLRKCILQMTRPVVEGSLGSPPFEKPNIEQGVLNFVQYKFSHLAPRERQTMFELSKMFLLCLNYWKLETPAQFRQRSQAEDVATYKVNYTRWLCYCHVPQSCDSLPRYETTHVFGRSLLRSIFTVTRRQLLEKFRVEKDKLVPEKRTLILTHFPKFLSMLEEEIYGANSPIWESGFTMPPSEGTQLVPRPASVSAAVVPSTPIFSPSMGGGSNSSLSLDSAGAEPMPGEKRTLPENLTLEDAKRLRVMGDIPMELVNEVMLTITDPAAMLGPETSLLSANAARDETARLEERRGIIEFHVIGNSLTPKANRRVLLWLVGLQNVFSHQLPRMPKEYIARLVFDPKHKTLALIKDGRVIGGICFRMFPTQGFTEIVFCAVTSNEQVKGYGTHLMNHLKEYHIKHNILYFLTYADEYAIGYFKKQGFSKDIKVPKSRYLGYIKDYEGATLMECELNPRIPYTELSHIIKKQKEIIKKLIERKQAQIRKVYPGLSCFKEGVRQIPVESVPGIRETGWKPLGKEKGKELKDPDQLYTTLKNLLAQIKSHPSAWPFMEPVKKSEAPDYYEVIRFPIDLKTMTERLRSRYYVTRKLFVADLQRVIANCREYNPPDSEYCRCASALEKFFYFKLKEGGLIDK
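Titration-based screen in which CoA formation is detected via maleimide probe ThioGlo1 (50uM) turning fluorescent on thiol reaction; substrates H3(1-25) 75uM and acetyl-CoA 70uM, GCN5L2 20nM, 20 min incubation at room temperature.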
IMPase Li cell = qHTS Assay for Identifying the Cell-Membrane Permeable IMPase Inhibitors: Potentiation with Lithium | actives 0.35% (n = 210,000) | CHO-M1 cells, IP1 TR-FRET (IP-One), carbachol + lithium | Potency, µM (series often up to 59.4 µM), inactives show top-dose activity, negative = IMPase inhibition, hits mostly inhibitors | AID 1457, 2008;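 note: IP1 builds up when IMPase is blocked and the TR-FRET signal falls; plate controls were basal vehicle for no effect and high inhibitor control for full effect; nearly all actives have a fitted effect of over 50% in size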
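Test compounds were applied to CHO-M1 cells previously cultured for 16–30 h at 2000 per well. A small lithium amount accompanied them; after 30 min at 37C, IP1 was quantified by TR-FRET.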
An asterisk follows results filed as active; ! = not confirmed by another sample; [ ] = remark or other dose. Unless noted, calls come from the whole dose curve; as a rule, active = well fitted curve in the direction sought with a large enough effect; inconclusive = small, poorly fitted or top-dose-only effect, or another doubt; inactive = no such curve, though single readings can be large; an effect the other way counts as inactive or inconclusive. Potency is the fitted concentration of half-maximal effect.

Screening O=C(COC(=O)c1ccc(NS(=O)(=O)c2cccs2)cc1)NCc1ccco1 returned NPSR antagonist -13.6%, JMJD2E inh -11.8%, Epigenetic derep -1.1%, Sfp inh 35.5µM* and KAT2A inh -6.6%.
`COc1ncc2nc(-c3ccc(F)cc3)c(=O)n(-c3ccccc3)c2n1` gave Sfp inh 11.0%, KAT2A inh -16.7% and IMPase Li cell -7.9%.
Screening Cn1cnc(S(=O)(=O)N2CCC(C(=O)N3CCN(c4ccccc4F)CC3)CC2)c1 returned Epigenetic derep -2.5% and KAT2A inh -10.4%.
`O=C(O)/C=C/C(=O)Nc1ccc(Oc2ncnc3cc(Cl)ccc23)nc1` gave NPSR antagonist 7.3%, JMJD2E inh -20.6%, Epigenetic derep -1.1%, Sfp inh 79.4µM* and KAT2A inh -15.3%.
Screening CCN(CC)S(=O)(=O)c1cc(OC)ccc1N=Nc1ccc(O)c2ncccc12 returned Sfp inh 2.1% and KAT2A inh -14.9%.
`CCOC(=O)c1ccc(NC2SC(=O)N(Cc3cccc(C(=O)O)c3)C2=O)cc1` (centres undefined) gave Epigenetic derep -1.6% and KAT2A inh -6.4%.
Screening CC(C)c1nc2sc3c(=O)[nH]cnc3c2c2c1CCCC2 returned NPSR antagonist inconclusive, JMJD2E inh -7.0%, Epigenetic derep 1.3%, Sfp inh 15.0% and KAT2A inh -2.4%.
O=C(CCNNC(=O)c1ccncc1)NCc1ccccc1 was read as NPSR antagonist -11.1%, JMJD2E inh 8.91µM*!, Epigenetic derep 1.5%, Sfp inh -26.8%, KAT2A inh -2.7% and IMPase Li cell 2.8%.
O=C(CSc1ccccn1)N/N=C/c1cc([N+](=O)[O-])ccc1O was read as NPSR antagonist -1.0%, JMJD2E inh 12.6µM*, Epigenetic derep -4.7%, Sfp inh 17.3% and KAT2A inh -11.1%.
Screening NC(=O)C[C@@H](N)c1nn[nH]n1 returned IMPase Li cell -4.1%.
Screening CC(/C=N/n1c(-c2ccc(Cl)cc2)n[nH]c1=S)=C\c1ccco1 returned NPSR antagonist -17.6%[46.1 µM], JMJD2E inh -4.3%, Epigenetic derep -0.9%, Sfp inh -29.2% and KAT2A inh -16.4%.
Cc1onc(-c2ccccc2)c1C(=O)Nc1sc2c(c1C(N)=O)CCC2 was read as NPSR antagonist -23.1%[46.1 µM], JMJD2E inh 16.3%, Epigenetic derep 0.0%, Sfp inh inconclusive, KAT2A inh -6.6% and IMPase Li cell 16.2%[38.3 µM].
Screening CCc1cccc(C)c1NC(=O)CN1C(=O)c2ccccc2Sc2ncccc21 returned Epigenetic derep 0.0% and KAT2A inh -4.1%.
`COc1ccccc1NC(=O)CCN1C(=O)/C(=C/c2cc(OC)c(OC)c(OC)c2)SC1=S` gave Sfp inh 44.7µM* and KAT2A inh -5.2%.
`C=CC[C@@H]1C=C[C@@H](O/N=C\C[C@@H]2C=C[C@H](OC(C)=O)[C@H](COC(C)=O)O2)[C@@H](CO)O1` gave Epigenetic derep 1.1%[10.1 µM] and Sfp inh -19.9%.
Screening CCOC(=O)c1cc2n(c1/N=C/N(C)C)-c1ccccc1C2=O returned NPSR antagonist -5.2%[46.1 µM], JMJD2E inh inconclusive, Epigenetic derep 0.0%, Sfp inh 7.94µM*, KAT2A inh -19.6% and IMPase Li cell -28.2%[38.3 µM].
CCOc1cc2nc(-c3ccc(OC)c(OC)c3)nc(NCCCN3CCOCC3)c2cc1OC was read as NPSR antagonist -3.2%[46.1 µM], JMJD2E inh inconclusive, Epigenetic derep -1.8%, Sfp inh -16.1%, KAT2A inh -8.2% and IMPase Li cell 41.2%[38.3 µM].
COc1cc(Cl)c(C)cc1NC(=O)CSc1ncc(S(=O)(=O)c2ccc(C(C)(C)C)cc2)c(=O)[nH]1 was read as Epigenetic derep 3.0% and KAT2A inh 17.8µM*.
For COc1ccccc1-n1c(SCC(=O)N2CCc3ccccc32)nc2c(c1=O)SCC2 the results were NPSR antagonist -9.7%[46.1 µM], JMJD2E inh -14.1%, Epigenetic derep 0.0%, Sfp inh 79.4µM*, KAT2A inh 1.5% and IMPase Li cell 31.0%[38.3 µM].
For S=C(NCCc1ccccc1)Nc1cnc2ccccc2c1 the results were NPSR antagonist -22.2%, JMJD2E inh 25.1µM*, Epigenetic derep -0.4%, Sfp inh 5.4%, KAT2A inh -9.7% and IMPase Li cell 2.3%.
O=c1[nH]c2ccc(Cl)cc2c(-c2ccccc2)c1SC(=S)N1CCOCC1 was read as NPSR antagonist -28.7%[46.1 µM], JMJD2E inh -8.5%, Epigenetic derep 14.1%, Sfp inh 11.2µM*, KAT2A inh -1.2% and IMPase Li cell 54.2%[38.3 µM].
For O=C1Oc2ccccc2C(=O)C1C(CC(O)c1ccc(-c2ccc(Br)cc2)cc1)c1ccccc1 (centres undefined) the results were Sfp inh 18.4% and KAT2A inh 22.4µM*.
For N#Cc1c(-c2ccc(Cl)cc2)cc(-c2cccs2)nc1SCC(=O)O the results were Sfp inh 39.8µM* and KAT2A inh -19.6%.
For CO[C@@H]1/C=C\O[C@]2(C)Oc3c(C)c(O)c4c(O)c(c(CN5CCN(C)CC5)c(O)c4c3C2=O)NC(=O)/C(C)=C\C=C[C@@H](C)[C@@H](O)[C@H](C)[C@@H](O)C(C)[C@H](OC(C)=O)[C@@H]1C (some centres undefined) the results were IMPase Li cell 2.9%.
FC(F)(F)c1ccccc1-c1nccc(-n2ccnc2)n1 was read as Sfp inh inconclusive, KAT2A inh inconclusive and IMPase Li cell 13.4%.
`CCOc1ccccc1NC(=O)C(C)Sc1nc2c(c(=O)[nH]1)CCCC2` (centres undefined) gave Epigenetic derep -2.7% and KAT2A inh -4.8%.
